# From PubChem BioAssay
# Where “and” joins values, the source holds several entries; their conditions need not be identical. Identical values can stand only once. Results filed as inconclusive are left out. Calls of active or inactive are those of the source.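 The calls were made as follows, unless noted: active = compounds whose cell count with miR-34 switched on is under 0.7 times the count with it off; inactive = the rest.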
# Key:
# [1] = stimulators of nuclear beta-catenin in C2C12, primary screen, imaging, WNT3A-conditioned medium, mouse C2C12, NPC library (AID 1117326; in the data active = nuclear beta-catenin stimulation mostly above about 4.2%, no sharp cut-off; inactive = mostly below about 10%; also: reference of the scale not given here); details: stronger effect = higher value
# [2] = stimulators of insulin release from INS-1E, primary screen, cell-based, 5 mM glucose, NPC library (AID 1117329;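 active = compound raises insulin release from rat beta cells at 5 mM glucose, no numeric limit stated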; also: reference of the scale not given here); details: rat INS-1E insulin secretion, at 10 µM, stronger effect = higher value
# [3] = growth inhibition of GSK3B-pretreated HCT116 cells – cell-based, CellTiter-Glo, 0.2 to 20 µM (AID 1117336;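 active = compounds lowering colon cancer cell viability after pretreatment blocking the GSK3B kinase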); details: HCT116 viability after GSK3B inhibitor, at 20 µM, stronger effect = higher value
# [4] = inhibition of endothelial tube formation, primary screen, imaging, VEGF stimulated, CD31 staining, tube area, NPC library (AID 1117340;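 active = compound that reduces growth-factor-driven endothelial tube area in a mixed cell culture, no cutoff stated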); details: VEGF-stimulated ADSC/ECFC co-culture, at 10 µM, stronger effect = higher value
# [5] = glucagon-like peptide 1 release enhancers, primary assay, NCI-H716 cell line, NPC library (AID 1117341;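 active = compound raises GLP1 secretion from the human gut endocrine cells, with no numeric limit stated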; also: reference of the scale not given here); details: NCI-H716 cells, at 10 µM, stronger effect = higher value
# [6] = HCT116 colon cancer cell growth inhibition, primary screen, CellTiter-Glo luminescence, NPC library (AID 1117342;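 active = compounds that lower survival of HCT116 colon cancer cells in the luminescence readout, no numeric limit stated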); details: at 20 µM (top of the series)
# [7] = CellTiter-Glo luminescent readout of SW480 viability loss, NPC library primary (AID 1117343;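 active = compounds that lower viability of the colon cancer cells in the luminescence readout, with no numeric limit stated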); details: CellTiter-Glo luminescence; at 20 µM (top of the series) unless noted
# [8] = decreased DLD-1 cellular survival, CellTiter-Glo luminescent readout, NPC compound collection, primary HTS (AID 1117346;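 active = compounds that lower survival of DLD-1 colon cancer cells in the luminescence readout, no cutoff given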); details: DLD-1 viability, CellTiter-Glo luminescence; at 20 µM (top of the series)
# [9] = test system: Aerobactin synthetase IucA (Klebsiella pneumoniae); experiment: IucA aerobactin synthetase inhibitors, biochemical, Tocris library, absorbance (AID 1345561; call rule not given here;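 also: 100% = enzyme without compound and 0% = no enzyme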); details: purified IucA enzyme assay, absorbance (OD) read-out; stronger effect = lower value;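 tested at 8 µM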
# [10] = sensitizers of A549 cells to miR-34 induction, primary screen, imaging, A549 dox-inducible miR-34, nuclei and caspase counts (AID 1347080); details: A549 miR-34 inducible, Hoechst nuclei count, 48 h
# [11] = survival rescue of mitochondrial mutant cells in low glucose, primary screen, MELAS cybrids, Rieske KO mouse fibroblasts, CellTiter-Glo (AID 1508586;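 active = mean z-score across replicates of 1.96 or higher in either the MELAS or the Rieske mutant cell line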;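 also: z relative to plate mean and SD of compound and empty wells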)
# [12] = viability rescue of complex I mutant cybrids, primary screen, cell-based, galactose medium, ATP luminescence (AID 1645843;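 active = z-score of at least 1.8 in each of two replicates, scored against plate mean and spread of sample wells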;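 also: positive z means more ATP and so rescue of galactose-driven cybrid death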); details: complex I mutant cybrid cells, 72 h, stronger effect = higher value
# [13] = liver-stage malaria parasite growth inhibition, primary screen, cell-based, HepG2, luciferase luminescence, HepG2 viability (AID 624349; in the data active = parasite load remaining mostly below about 12%, no sharp cut-off; inactive = mostly above about 10%;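 also: 100% = mean of DMSO negative control wells on the same plate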); details: P. berghei liver stage in HepG2, luciferase luminescence, concentration not given here; parasite load remaining: stronger effect = lower value; viability: measured here: HepG2 viability without parasites
# [14] = growth inhibition of DIPG glioma cells, dose response, cell-based, SU-DIPG-XVII, MIPE5.0, CellTiter-Glo, qHTS (AID 1347060; cut-off not given, nearly all actives have AC50 up to about 26 µM;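 also: cells exposed to compound for 48 hours before viability readout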); details: SU-DIPG-XVII viability, CellTiter-Glo ATP luminescence
# [15] = growth inhibition of DIPG glioma cells, dose response, cell-based, JHH-DIPG-1, MIPE4.0, CellTiter-Glo, qHTS (AID 1347062; cut-off not given, nearly all actives have AC50 up to about 27 µM;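 as to AC50: cells exposed to compound for two days before readout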); details: JHH-DIPG-1 viability, CellTiter-Glo ATP luminescence
# [16] = SU-DIPG-XXV glioma cell viability, MIPE5.0 library, qHTS (AID 1347068; cut-off not given, nearly all actives have IC50 up to about 30 µM;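 as to IC50: cells exposed to compound for 48 hours before viability readout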)
# [17] = target: NAD(+) hydrolase SARM1 (Homo sapiens) (UniProt Q6SZW1); experiment: SARM1 TIR NADase inhibitors, cell lysate, NAD-Glo luminescence (AID 1508614;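 active = compound whose remaining NAD level is above about 45 nM, limit read from the data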;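 also: higher remaining NAD means stronger inhibition of SARM1 NADase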); details: SAM-TIR HEK293T lysate NADase, at 1 µM, stronger effect = higher value
# [18] = growth inhibition of DIPG glioma cells, dose response, cell-based, SU-DIPG-XIII, MIPE4.0, CellTiter-Glo, qHTS (AID 1347061; cut-off not given, nearly all actives have AC50 up to about 37 µM;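 also: cells exposed to compound for 48 hours before readout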); details: SU-DIPG-XIII viability, CellTiter-Glo ATP luminescence
# [19] = stronger effect = lower value, cell number ratio, induced over uninduced
# [20] = measured here: relative caspase fold change +Dox/-Dox
# [21] = measured here: total cells with miR-34 induction, stronger effect = lower value
# [22] = measured here: total cells without miR-34 induction
# [23] = MELAS cybrid survival, CellTiter-Glo 48 h, stronger effect = higher value
# [24] = Rieske KO mouse fibroblast survival, CellTiter-Glo 72 h
# Sequence of NAD(+) hydrolase SARM1 (Homo sapiens) (Q6SZW1 whole entry, looked up): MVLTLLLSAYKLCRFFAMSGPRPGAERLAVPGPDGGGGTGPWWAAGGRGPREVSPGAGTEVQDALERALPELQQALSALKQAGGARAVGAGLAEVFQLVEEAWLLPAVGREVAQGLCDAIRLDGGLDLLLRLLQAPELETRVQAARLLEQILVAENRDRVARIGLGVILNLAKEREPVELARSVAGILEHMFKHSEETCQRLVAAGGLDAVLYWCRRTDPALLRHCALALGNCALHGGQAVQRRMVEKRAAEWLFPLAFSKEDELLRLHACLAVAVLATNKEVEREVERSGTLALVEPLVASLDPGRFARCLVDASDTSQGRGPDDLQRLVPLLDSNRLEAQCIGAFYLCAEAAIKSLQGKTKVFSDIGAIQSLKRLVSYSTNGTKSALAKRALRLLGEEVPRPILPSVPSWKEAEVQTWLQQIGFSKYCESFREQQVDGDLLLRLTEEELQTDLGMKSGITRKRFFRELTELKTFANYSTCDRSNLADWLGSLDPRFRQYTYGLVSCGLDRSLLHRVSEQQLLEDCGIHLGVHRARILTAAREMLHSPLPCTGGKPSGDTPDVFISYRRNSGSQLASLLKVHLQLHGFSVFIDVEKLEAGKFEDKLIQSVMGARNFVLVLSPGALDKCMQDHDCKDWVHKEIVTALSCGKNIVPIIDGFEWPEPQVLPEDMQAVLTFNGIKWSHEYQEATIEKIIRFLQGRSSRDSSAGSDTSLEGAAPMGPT
smiles,measurement,setting,value
C[C@H]1O[C@H](O[C@H]2[C@H](O)[C@@H](O)[C@@H](O[C@H]3[C@H](O)[C@@H](O)[C@H](O)O[C@@H]3CO)O[C@@H]2CO)[C@H](O)[C@@H](O)[C@@H]1N[C@H]1C=C(CO)[C@@H](O)[C@H](O)[C@H]1O,nuclear beta-catenin stimulation,[1]; at 10 µM,-0.6% (inactive)
same,nuclear beta-catenin stimulation,"[1]; stimulation, at 2 µM",-1.1%
same,insulin secretion stimulation,[2],0.7% (inactive)
same,viability decrease,[3],-5.3% (inactive)
same,tube area decrease,[4],-8.2% (inactive)
same,GLP1 secretion stimulation,[5],-2.2% (inactive)
same,inhibition of viability,[6],18.9% (inactive)
same,viability decrease (inhibition),[7],-0.4% (inactive)
same,viability decrease (inhibition),[8],-0.5% (inactive)
same,remaining activity,[9],108% (inactive)
same,fold change,[10]; [19],0.838 (inactive)
same,fold change,[10]; [20],1.97
same,cell count,[10]; [21],7710
same,cell count,[10]; [22],9210
same,z-score,[11]; [23],-0.1 (inactive)
same,z-score,[11]; [24],-0.573
same,z-score,[12],0.18 (inactive)
CC[C@]1(O)C[C@H]2CN(CCc3c([nH]c4ccccc34)[C@@](C(=O)OC)(c3cc4c(cc3OC)N(C=O)[C@H]3[C@@](O)(C(=O)OC)[C@H](OC(C)=O)[C@]5(CC)C=CCN6CC[C@]43[C@@H]65)C2)C1,parasite load remaining,[13],14.9% (inactive)
same,viability,[13],84%
same,nuclear beta-catenin stimulation,[1]; at 10 µM,44% (active)
same,nuclear beta-catenin stimulation,"[1]; stimulation, at 2 µM",76%
same,insulin secretion stimulation,[2],-1.1% (inactive)
same,viability decrease,[3],98.6% (active)
same,tube area decrease,[4],109% (active)
same,GLP1 secretion stimulation,[5],4.5% (inactive)
same,inhibition of viability,[6],67% (active)
same,viability decrease (inhibition),[7],56% (active)
same,viability decrease (inhibition),[8],59.1% (active)
same,remaining activity,[9],121% (inactive)
same,AC50,[14],29.5 nM (active)
same,AC50,[15],5.26 nM (active)
same,IC50,[16],235 nM (active)
same,fold change,[10]; [19],0.912 (inactive) and 1.12 (inactive)
same,fold change,[10]; [20],1.85 and 0.866
same,cell count,[10]; [21],1380 and 1910
same,cell count,[10]; [22],1510 and 1710
same,z-score,[11]; [23],-2.16 (inactive)
same,z-score,[11]; [24],1.73
same,remaining NAD,[17],10 nM (inactive)
same,z-score,[12],-0.515 (inactive) and -1.81 (inactive)
COc1cc2c(cc1OC)[C@@H]1CC(=O)[C@@H](CC(C)C)CN1CC2,nuclear beta-catenin stimulation,[1]; at 10 µM,0.6% (inactive)
same,nuclear beta-catenin stimulation,"[1]; stimulation, at 2 µM",0.1%
same,insulin secretion stimulation,[2],-1.9% (inactive)
same,viability decrease,[3],-9.4% (inactive)
same,tube area decrease,[4],-10% (inactive)
same,GLP1 secretion stimulation,[5],-2.7% (inactive)
same,inhibition of viability,[6],21.4% (inactive)
same,viability decrease (inhibition),[7],2.6% (inactive)
same,viability decrease (inhibition),[8],5.2% (inactive)
same,remaining activity,[9],81.5% (inactive)
same,fold change,[10]; [19],0.993 (inactive)
same,fold change,[10]; [20],1.02
same,cell count,[10]; [21],8740
same,cell count,[10]; [22],8800
same,z-score,[12],0.105 (inactive)
Cn1ccc2cc3c(cc21)CCN3C(=O)Nc1cccnc1,nuclear beta-catenin stimulation,[1]; at 10 µM,0.8% (inactive)
same,nuclear beta-catenin stimulation,"[1]; stimulation, at 2 µM",-1.3%
same,insulin secretion stimulation,[2],-1.4% (inactive)
same,viability decrease,[3],-4.4% (inactive)
same,tube area decrease,[4],-4.4% (active)
same,GLP1 secretion stimulation,[5],0.1% (inactive)
same,inhibition of viability,[6],24.2% (inactive)
same,viability decrease (inhibition),[7],12.7% (inactive)
same,viability decrease (inhibition),[8],-22.3% (inactive)
same,remaining activity,[9],117% (inactive)
same,AC50,[18],14800 nM (active)
same,outcome,[15],inactive
same,outcome,[16],inactive
same,fold change,[10]; [19],1.01 (inactive) and 0.974 (inactive)
same,fold change,[10]; [20],1.08 and 0.723
same,cell count,[10]; [21],11100 and 8340
same,cell count,[10]; [22],11000 and 8560
same,z-score,[12],1.23 (inactive) and 0.545 (inactive)
